The target in test [1] is Glutathione peroxidase 1 (Homo sapiens) (UniProt P07203). The experiment in a line: Primary qHTS Assay for Inhibitors of Recombinant Selenoprotein Glutathione Peroxidase 1 (GPX1) (AID 1845191). Further: nearly all actives have a fitted effect of over 65% in size. On activity, negative = inhibition: on the % scale 0 is the no-effect control and ±100 the full control effect. In short, it runs like this:
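GR-coupled assay: compounds preincubated 30 min at room temperature with GPX1, then reaction started with CHP; final 10 nM GPX1, 1 mM GSH, 0.5 mM CHP, 0.5 mM NADPH, 100 nM GR, 0.01% BSA, pH 7.5 Tris buffer. NADPH fluorescence (340/450 nm) read at 0 and 15 min.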
(In general: In qHTS, concentration-response curves come from the screen itself.)

Test [2] concerns the target Phospholipid hydroperoxide glutathione peroxidase GPX4 (Homo sapiens) (UniProt P36969). The experiment in a line: Primary qHTS Assay for Inhibitors of Recombinant Selenoprotein Glutathione Peroxidase 4 (GPX4) (AID 1845192). Further: nearly all actives have a fitted effect of over 65% in size. On activity change, negative = inhibition: series mostly up to about 50 µM; on the % scale 0 is the no-effect control and ±100 the full control effect. The essentials: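 GR-coupled assay: recombinant GPX4 preincubated 30 min with compound at room temperature; final 200 nM GPX4, 1 mM GSH, 0.5 mM cumene hydroperoxide, 0.5 mM NADPH, 100 nM GR, 0.01% BSA, pH 7.5 Tris. NADPH fluorescence (340/450 nm) read at 0 and 15 min.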

Test [3] concerns the target Luciferin 4-monooxygenase (Photinus pyralis) (UniProt P08659). The experiment in a line: Primary firefly luciferase (FLuc) qHTS assay for identification of artifact compounds. (AID 1845220). Further: nearly all actives have a fitted effect of over 60% in size.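 On activity change, negative = inhibition: series mostly up to about 54 µM; plate controls were DMSO vehicle for no effect and no enzyme for full effect.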 In short, it runs like this: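 Titrated compounds were incubated 15 min at RT, protected from light, with luciferin and ATP at 10 uM; reaction started with 10 nM FLuc, luminescence imaged at 5 min, and concentration-response fitted by Hill equation.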

Test [4] can be described thus: Primary fluorescence-based thiol-reactive (MSTI) qHTS assay for identification of artifact compounds. (AID 1845221). Further: nearly all actives have a fitted effect of over 65% in size. Further: potency means the concentration at half of the fitted maximal effect.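 On activity change, negative = thiol reactive: series mostly up to about 54 µM; thiol-reactive compounds lower the probe fluorescence signal.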 The essentials: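 In PBS pH 7.4 with 2% DMSO, each compound met 4 uM MSTI for one hour at ambient temperature, shielded from light, before fluorescence detection.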
The subject of test [5] is Nanoluciferase (engineered Oplophorus gracilirostris luciferase). The experiment in a line: Primary Nanoluciferase (NLuc) qHTS assay for identification of artifact compounds. (AID 1845222).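 Further: NLuc secreted into diluted conditioned medium of S16 cells; series mostly up to about 54 µM; 0% = DMSO and -100% = no enzyme.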 In short, it runs like this:
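qHTS format, against NLuc in S16 cell-conditioned medium. Nano-Glo substrate 1:100 was added after 15 min at room temperature. Luminescence was taken after a further 5 min.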

Test [6] can be described thus: Primary redox qHTS assay for identification of artifact compounds. (AID 1845223).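 Further: 0% = DMSO and 100% = reference compound.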 The essentials:
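Amplex Red (25 uM) and HRP (250 mU/mL) in HBSS, with compounds for 15 min, then 250 uM DTT for 30 min, room temperature, dark. Fluorescence 525/598 nm read; normalized to DMSO and 10 uM DA3003; Hill fit.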

Unmarked numbers belong to inactive results. Results filed as inconclusive are left out. Activity calls are given as the source filed them. The call rests on the fitted dose curve; in most records, active means well fitted curve in the direction sought with a large enough effect; inconclusive means small, poorly fitted or top-dose-only effect, or another doubt; inactive means no such curve, though single readings can be large; an effect the other way counts as inactive or inconclusive.

Phospholipid hydroperoxide glutathione peroxidase GPX4 (Homo sapiens), sequence (P36969 whole entry, looked up): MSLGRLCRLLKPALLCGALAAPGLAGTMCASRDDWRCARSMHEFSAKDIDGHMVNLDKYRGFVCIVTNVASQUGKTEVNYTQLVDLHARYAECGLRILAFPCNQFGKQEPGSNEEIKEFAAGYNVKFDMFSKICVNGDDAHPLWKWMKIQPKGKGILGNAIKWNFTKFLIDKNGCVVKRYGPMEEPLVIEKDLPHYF
Glutathione peroxidase 1 (Homo sapiens), sequence (P07203 whole entry, looked up): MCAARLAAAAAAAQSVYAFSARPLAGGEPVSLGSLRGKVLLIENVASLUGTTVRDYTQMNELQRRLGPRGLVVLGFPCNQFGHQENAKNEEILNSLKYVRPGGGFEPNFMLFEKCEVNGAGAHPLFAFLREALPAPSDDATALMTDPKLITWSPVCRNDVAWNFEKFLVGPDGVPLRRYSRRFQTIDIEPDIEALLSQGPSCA

For `C=C1[C@H]2CCC3[C@]4(C)CCC[C@@](C)(C(=O)O)C4CC[C@]3(C2)[C@H]1OC(C)=O` (stereo not given in full), the Potency result in test [1], in test [2], in test [3], in test [4], in test [5] and in test [6] was “inactive” each time.

Take `CC(CCO)CCC1C2(C)CCCC(C)(C)C2CC[C@@]1(C)O` (stereo not given in full): the Potency entry in test [1], in test [2], in test [3], in test [4], in test [5] and in test [6] was “inactive” in each case.

In the case of `CC1=CCC[C@@H]2[C@](CCc3ccoc3)(C(=O)O)[C@H](C)CC[C@@]12C`, the Potency entry in test [1], in test [2], in test [3], in test [4], in test [5] and in test [6] was “inactive” in each case.

For the compound `COCCN1CCC(C(=O)NO)(S(=O)(=O)c2ccc(Oc3ccc(OC(F)(F)F)cc3)cc2)CC1`, the Potency result in test [1], in test [2], in test [3], in test [4], in test [5] and in test [6] was “inactive” throughout.

On to `CC(C)(O)C1CCC2(C)CCCC(C)(O)C2C1` (stereo not given), for which the Potency result in test [1], in test [2], in test [3], in test [4], in test [5] and in test [6] was “inactive” in each case.

In the case of `C=C1CC2C3(C)C=CC(=O)OC(C)(C)C3CC(OC(C)=O)C2(C)C2C(=O)OC(C)C(=O)C12C` (stereo not given), the Potency result in test [1], in test [2], in test [3], in test [4], in test [5] and in test [6] was “inactive” in each case.

In the case of `Cn1cc(Nc2cnccc2C(=O)O)c2cccnc21`, the Potency entry in test [1], in test [2], in test [3], in test [4], in test [5] and in test [6] was “inactive” each time.

With `C[C@@H]1O[C@@H](O[C@H]2[C@H](OC(=O)[C@]34CCC(C)(C)C[C@H]3C3=CCC5[C@@]6(C)C[C@@H](O)[C@@H](O)[C@@](C)(CO)C6[C@H](O)C[C@@]5(C)[C@]3(C)CC4)OC[C@H](O)[C@@H]2O)[C@H](O)[C@H](O)[C@H]1O[C@@H]1OC[C@@H](O)[C@H](O[C@H]2O[C@H](C)[C@@H](O)[C@H](O)[C@@H]2O)[C@H]1O` (stereo not given in full), the Potency entry in test [1] and in test [2] was “inactive” throughout. In test [3], the outcome was “inactive [at 11.6 µM]”. Moreover, in test [4], the activity change, negative = thiol reactive was 381% [at 11.5 µM]. Further, the activity, negative = inhibition in test [5] was 4.47% [at 11.6 µM]. Also, the redox activity (% of DA3003) in test [6] is 18.5% [at 11.5 µM].

As to `N#Cc1cc(-c2n[nH]c(-c3ccncc3)n2)ccn1`, the Potency result in test [1], in test [2], in test [3], in test [4], in test [5] and in test [6] was “inactive” each time.

Consider `C/C=C(/C)C(=O)OC1CC(C)(C)CC2C3=CCC4C5(C)CCC(OC6OC(C)C(OC7OC(C(=O)O)C(O)C(OC8OC(CO)C(O)C(O)C8OC8OC(CO)C(O)C(O)C8O)C7O)C(O)C6O)C(C)(C)C5CCC4(C)C3(C)C(OC(=O)/C=C/C=C/C=C/CCC)C(OC(C)=O)C12CO` (stereo not given), for which the Potency entry in test [1] and in test [2] was “inactive” in each case. In addition, in test [3], the activity change, negative = inhibition is 1.89% [at 11.6 µM]. For the same compound, the activity change, negative = thiol reactive in test [4] is 260% [at 11.5 µM]. Further, the activity, negative = inhibition in test [5] was -1.65% [at 11.6 µM]. Also, the redox activity (% of DA3003) in test [6] was 13.7% [at 11.5 µM].

On to `Cc1ccccc1NC(=O)Nc1ccc(CN2C(=O)N([C@@H](CC(C)C)C(=O)N[C@@H](CC(=O)O)c3ccccc3)C(=O)C2(C)C)cc1`, for which the Potency entry in test [1], in test [2], in test [3], in test [4], in test [5] and in test [6] was “inactive” in each case.

With `O=C(OC[C@H]1O[C@H](O[C@]2(CO)O[C@H](CO)[C@@H](O)[C@@H]2O)[C@H](O)[C@@H](O)[C@@H]1O)c1ccc(O)cc1`, the Potency entry in test [1], in test [2], in test [3], in test [4], in test [5] and in test [6] was “inactive” each time.

With `CC(C)(OC1OC(CO)C(O)C(O)C1O)C1CCC(O)(CO)C2CC(=O)C(C)(O)C2C1` (stereo not given), the Potency result in test [1], in test [2], in test [3], in test [4], in test [5] and in test [6] was “inactive” each time.

Turning to `CC1(C)CC[C@]2(C(=O)O[C@@H]3O[C@H](CO)[C@@H](O)[C@H](O)[C@H]3O)CC[C@]3(C)C(=CCC4[C@@]5(C)C[C@@H](O)[C@H](O)[C@@](C)(CO)C5[C@H](O)C[C@]43C)C2[C@@H]1O` (stereo not given in full), the Potency result in test [1], in test [2], in test [3], in test [5] and in test [6] was “inactive” in each case. Also, in test [4], the Potency is 3160 nM (active).

`CC(C)CC(=O)O[C@@H]1O[C@H](CO)[C@@H](O[C@H]2O[C@H](C)[C@@H](N[C@H]3C=C(CO)[C@@H](O[C@H]4O[C@H](CO)[C@@H](O[C@H]5O[C@H](CO)[C@@H](O[C@H]6O[C@H](CO)[C@@H](O)[C@H](O)[C@H]6O)[C@H](O)[C@H]5O)[C@H](O)[C@H]4O)[C@H](O)[C@H]3O)[C@H](O)[C@H]2O)[C@H](O)[C@H]1O`: the Potency result in test [1] and in test [2] was “inactive” in each case. For the same compound, the outcome in test [3] was “inactive [at 11.6 µM]”. Moreover, in test [4], the activity change, negative = thiol reactive was 7.36% [at 11.5 µM]. Also, the activity, negative = inhibition in test [5] is 0.158% [at 11.6 µM]. Besides, the redox activity (% of DA3003) in test [6] was 4.39% [at 11.5 µM].

With `CCCC(C(=O)O)c1c(C)nc2ccc(Cl)cc2c1-c1ccccc1` (stereo not given), the Potency entry in test [1], in test [2], in test [3], in test [4], in test [5] and in test [6] was “inactive” in each case.

On to `COc1c(C)c(OCC=C(C)C)cc2c1COC2=O`, for which the Potency result in test [1], in test [2], in test [3], in test [4], in test [5] and in test [6] was “inactive” throughout.

As for `CCCNCCOc1ccc(NC(=O)c2c[nH]c3c2C(=O)CCC3)cc1F`, the Potency result in test [1], in test [2], in test [3], in test [4], in test [5] and in test [6] was “inactive” each time.

`CC(CNS(=O)(=O)C(C)C)c1ccc(-c2ccc(C#N)cc2)cc1` (stereo not given): the Potency result in test [1], in test [2], in test [3], in test [4], in test [5] and in test [6] was “inactive” each time.

For `C/C=C1/[C@H](O[C@@H]2O[C@H](CO)[C@@H](O)[C@H](O)[C@H]2O)OC=C(C(=O)OC)[C@H]1CC(=O)OCCc1ccc(O)c(O)c1`, the Potency result in test [1], in test [2], in test [3], in test [5] and in test [6] was “inactive” throughout. In test [4], the Potency was 2070 nM (active).

The values above are taken from PubChem BioAssay (NCATS).
